Screening results as filed in PubChem BioAssay.
A1 inh: caspase 3/7 activation in MEF A1-2A-BIM cells, primary screen, A1 inhibitor project, cell-based, luminescence, HTS; AID 2462, 2010; Caspase-Glo 3/7 luminescence, 3 h; percent of clofoctol response, vehicle zero; 330,000 compounds, 0.066% hits; caspase activation, % (concentration not given with the values);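 active = over half of replicate activation scores above 10%, or exactly half above 10 with the replicate mean above 10; inconclusive = replicate mean below 10 yet half the replicates above 10; inactive = over half of replicates below 10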
Efflux pump inh: inhibitors of Candida efflux pumps in yeast, primary screen, S. cerevisiae, Nile Red, multiplex. S. cerevisiae Candida pump triplex. inhibition, % at 10 µM. 330,000 compounds, 0.44% hits. AID 485275, 2010;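 active = plate passing quality check with inhibition over a set limit, or well fluorescence over plate mean plus 4 SD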;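 also: Nile Red retained in pooled yeast measured as flow cytometry median fluorescence; 0% = buffer negative control and 100% = Enniatin B positive control; higher means more Nile Red kept so more efflux inhibition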
HSV replic up: enhancers of HSV replication in host cells, fold increase, host cell viability. 220,000 compounds, 0.005% hits. HSV replication augmentation in cells. maximum fold increase; in the data active = maximum fold increase above about 1.5; inconclusive = no clear call, values can overlap the other calls; tested in PC3 cells
GC-B act: human GC-B receptor activators, primary screen, HEK293 GC-B cells, cGMP TR-FRET, EC30 CNP; 0% at EC30 CNP, 100% saturating CNP; activation, % at 10 µM; 370,000 compounds, 0.11% hits;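 active = activation at 10 µM reaching about 35% in either raw or pattern-adjusted values, limit read from the data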
GC-A act: GC-A stimulated cGMP production enhancers – HEK293 GC-A cells, cGMP TR-FRET, EC30 ANP, primary screen | 0% at EC30 ANP, 100% saturating ANP | 370,000 compounds, 0.14% hits | activation, % at 10 µM | AID 1671463, 2021; in the data active = activation above about 40%
Target sequence (P16066 whole entry, looked up): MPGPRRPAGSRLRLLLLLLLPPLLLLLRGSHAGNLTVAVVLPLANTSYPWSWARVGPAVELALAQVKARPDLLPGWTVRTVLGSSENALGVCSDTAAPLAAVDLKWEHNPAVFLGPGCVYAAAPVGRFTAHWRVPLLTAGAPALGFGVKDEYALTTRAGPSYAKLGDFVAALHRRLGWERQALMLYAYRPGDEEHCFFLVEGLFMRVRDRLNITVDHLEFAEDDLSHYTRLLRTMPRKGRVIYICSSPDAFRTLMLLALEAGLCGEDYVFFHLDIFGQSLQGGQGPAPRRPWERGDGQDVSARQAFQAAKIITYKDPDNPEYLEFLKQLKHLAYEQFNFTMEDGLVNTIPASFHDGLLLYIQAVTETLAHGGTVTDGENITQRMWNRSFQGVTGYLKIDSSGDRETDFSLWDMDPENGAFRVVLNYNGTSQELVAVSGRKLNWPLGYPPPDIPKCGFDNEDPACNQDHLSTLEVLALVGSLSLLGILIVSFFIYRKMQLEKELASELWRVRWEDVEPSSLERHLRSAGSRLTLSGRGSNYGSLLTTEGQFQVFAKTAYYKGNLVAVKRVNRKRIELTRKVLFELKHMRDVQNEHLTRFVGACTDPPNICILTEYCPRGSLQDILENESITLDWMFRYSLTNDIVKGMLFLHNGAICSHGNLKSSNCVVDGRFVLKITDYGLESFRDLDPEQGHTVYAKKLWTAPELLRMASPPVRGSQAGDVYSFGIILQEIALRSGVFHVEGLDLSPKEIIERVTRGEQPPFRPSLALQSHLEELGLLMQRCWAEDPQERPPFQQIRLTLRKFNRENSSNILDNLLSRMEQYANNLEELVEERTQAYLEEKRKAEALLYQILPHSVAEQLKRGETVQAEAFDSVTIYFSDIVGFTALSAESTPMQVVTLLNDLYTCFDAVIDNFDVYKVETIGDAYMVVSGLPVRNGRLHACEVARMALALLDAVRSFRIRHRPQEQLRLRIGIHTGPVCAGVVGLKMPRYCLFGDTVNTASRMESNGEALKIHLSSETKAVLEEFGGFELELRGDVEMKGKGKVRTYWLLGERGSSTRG
TAG inh: inhibitors of triacylglycerol accumulation, primary screen, cell-based, uHTS, fluorescence, H9c2. H9c2 cells, Nile Red lipid (TAG) fluorescence; cells loaded with 200 µM oleic acid. inhibition, % at 12.5 µM. 230,000 compounds, 0.66% hits;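 active = pattern-corrected inhibition of lipid staining of at least 50% with the nuclear-stain viability signal not falling by more than 50%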;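 also: 0% = DMSO wells and 100% = triacsin C control wells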
Cmpd fluor yeast: compound fluorescence in yeast efflux pump counter-screen. shares compounds with Efflux pump inh. S. cerevisiae AD/pABC3, flow cytometry. 1,700 compounds, 4% hits. fluorescence ratio to DMSO, % at 10 µM;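 active = fluorescence ratio to DMSO above its plate's cutoff, the plate mean ratio plus 5 SD, cut at about 210% in these data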;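 also: unstained yeast with no Nile Red so the signal is compound autofluorescence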
Mdr1 pump inh: inhibitors of Candida albicans Mdr1 efflux, confirmation, flow cytometry, singleplex, Cherry Pick1 set. shares compounds with Efflux pump inh. S. cerevisiae AD/CaMDR1, Nile Red efflux. inhibition, % at 10 µM. 1,700 compounds, 1% hits. AID 588518, 2011; in the data active = inhibition above about 26%;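 also: 0% = DMSO vehicle and 100% = reference inhibitor; higher means more Nile Red retained so more efflux inhibition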
Cdr2 pump inh: inhibitors of Candida albicans Cdr2 efflux pump, confirmation, S. cerevisiae AD/CaCDR2, flow cytometry, cherry pick 1, singleplex. Nile Red retention. AID 588520, 2011. 1,700 compounds, 4% hits. shares compounds with Efflux pump inh. Nile Red retention ratio vs DMSO, % at 10 µM; in the data active = Nile Red retention ratio vs DMSO above about 190%;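 also: higher ratio means more blocking of Cdr2 efflux of the dye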
Cdr1 pump inh: inhibitors of Candida albicans Cdr1 efflux pump, confirmation, S. cerevisiae AD/CaCDR1, flow cytometry, cherry pick 1, singleplex; shares compounds with Efflux pump inh; AID 588522, 2011; Nile Red efflux; inhibition, % at 10 µM; 1,700 compounds, 1% hits;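 active = inhibition above the screen-wide mean plus twice its standard deviation, cut at about 32% in these data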
H9c2 TAG conf: triacylglycerol accumulation inhibitors, retest, confirmation, cell-based, single concentration, Nile Red fluorescence, H9c2; shares compounds with TAG inh; H9c2 lipid accumulation; cells loaded with 200 µM oleic acid; inhibition, % at 12.5 µM; 990 compounds, 71% hits; AID 651629, 2012;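 active = mean inhibition across replicates of 40% or more; inactive = mean inhibition below 40%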;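 also: plate controls were DMSO only wells for no effect and Triacsin C treated wells for full effect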
Numbers without * were called inactive; i = inactive; ? = inconclusive; · = no result given. In the library only some 1% were active in any assay of this set; here they are far more common.

SMILES	A1 inh	Efflux pump inh	HSV replic up	GC-B act	GC-A act	TAG inh	Cmpd fluor yeast	Mdr1 pump inh	Cdr2 pump inh	Cdr1 pump inh	others
O=C(COc1ccc(Cl)cc1Cl)NC1CCSC1=O (centres undefined)	-1	1.7*	i	-4	4	·	98	0	106	0
O=C1C(Cc2ccccc2)Nc2ncnc(N3CCN(c4ccccc4)CC3)c2N1Cc1ccc(Br)cc1 (centres undefined)	0	82*	·	-5	-2	-13	110	56*	112	76*
CCn1c(SCC(=O)NN=Cc2ccc(C(=O)O)cc2)nc2ccccc21	·	·	·	-10	1	·	·	·	·	·
C[C@H](CO)N1C[C@H](C)[C@@H](CN(C)Cc2ccc(-c3ccccc3)cc2)Oc2c(NC(=O)Nc3ccc(C(F)(F)F)cc3)cccc2C1=O	-1	0	·	-6	-2	40	92	0	112	0
COc1cc(OC)c(NS(=O)(=O)c2ccc(Cl)c(C(=O)OC(C)C(=O)N3CCCC3)c2)cc1Cl (centres undefined)	0	7.6*	i	3	5	·	101	0	91	0
O=C(NC(Cc1ccccc1)C(=O)O)c1ccc(S(=O)(=O)N2CCCC2)cc1 (centres undefined)	0	0	i	-1	1	·	·	·	·	·
O=C(CNS(=O)(=O)c1ccccc1)N1CCN(c2ccccn2)CC1	·	·	·	0	-12	·	·	·	·	·
COc1ccc(S(=O)(=O)N2CCOC2CNC(=O)C(=O)NCc2ccc3c(c2)OCO3)cc1OC (centres undefined)	1	0	·	3	1	26	108	0	100	0
CCCN1CCS(=O)(=O)N(Cc2cn(Cc3ccccc3)nn2)C(C(=O)OC)C1 (centres undefined)	·	·	·	-1	0	·	·	·	·	·
COc1cccc(C2c3c(C)nn(-c4ccc([N+](=O)[O-])cc4)c3N=C3C(=O)Nc4ccccc4N32)c1 (centres undefined)	0	0.4*	i	1	-11	76*	103	0	98	0	H9c2 TAG conf=81*
Cc1ccc(-c2nc3s/c(=C\c4ccco4)c(=O)n3n2)cc1	0	0.8*	i	-4	2	·	97	0	97	0
CC(C)N1CCCCC(NC(=O)c2ccc(F)c(F)c2)C1=O (centres undefined)	·	·	·	1	2	·	·	·	·	·
Cc1ccc(-n2c(SCC(=O)c3ccc4ccccc4c3)nnc2-c2cccnc2)cc1	·	·	·	-4	-4	·	·	·	·	·
Cn1cccc1[C@]1(O)C(=O)Nc2ccc(F)cc21	·	·	·	-1	3	·	·	·	·	·
O=C(CN1C(=O)CCSc2ccccc21)Nc1ccc2c(c1)OCCO2	0	0	i	2	3	·	·	·	·	·
O=C(N/N=C/c1cccs1)c1ccc2c(c1)OCO2	-3	11*	·	3	1	·	95	0	112	0
O=C(NCCC1=CCCCC1)C1CCC(CNc2nc(=S)[nH]c3ccccc23)CC1 (centres undefined)	-1	1.1*	i	-3	-4	-23	115	0	108	0
COC(=O)[C@]12C[C@H](CC(=O)NCc3ccc(OC)c(OC)c3)C(=O)N(Cc3ccccc3)C1=C[C@H](COCc1ccccc1)O[C@@H]2C	·	·	·	2	2	·	·	·	·	·
COc1ccccc1C1CC(c2ccccc2)=NN1S(=O)(=O)c1ccccc1 (centres undefined)	0	0	i	0	0	0	·	·	·	·
CN(C)CCNS(=O)(=O)c1ccc(N2CCN(c3ccc(F)cc3)CC2)c([N+](=O)[O-])c1	0	11*	i	-5	-3	·	82	0	95	0
O=C(CSc1cccc[n+]1[O-])Nc1ccccc1Oc1ccccc1	-1	1.0*	i	9	0	71	110	0	119	0
CN1c2ccc(C#CC3CC3)cc2[C@@H]2[C@@H](CCN2C(=O)C2CCOCC2)[C@H]1CO	·	·	·	3	-1	·	·	·	·	·
Cc1ccc(C2=CCN(C)C(=O)N2c2ccccc2)cc1	·	·	·	-2	3	·	·	·	·	·
O=C(Nc1ccccc1Cl)c1ccccc1Oc1ccc(C(F)(F)F)cc1[N+](=O)[O-]	1	0.4*	i	-7	-8	10	107	0	101	0
Cc1ccc(Cn2cc(COC(=O)NCCc3c[nH]c4ccccc34)nn2)cc1	·	·	·	-4	-4	·	·	·	·	·
SMILES	A1 inh	Efflux pump inh	HSV replic up	GC-B act	GC-A act	TAG inh	Cmpd fluor yeast	Mdr1 pump inh	Cdr2 pump inh	Cdr1 pump inh	others
CN1CCN(c2ccccc2NC(=O)c2ccc(-c3ccc(Cl)c(Cl)c3)o2)CC1	0	8.1*	·	-17	-26	13	85	0	102	0
O=C1CCC[C@H]2CC3(CC[C@]24CCCN14)OCCO3	·	·	·	1	-1	·	·	·	·	·
CCc1ccc(-c2cc3c(=O)n(CC(=O)NCCN4CCCCC4C)nc(C)n3n2)cc1 (centres undefined)	-1	1.0*	·	-4	6	·	108	0	104	0
O=C(NCCc1c[nH]c2ccccc12)c1ccc2c(c1)ncn2C1CCCCC1	·	·	·	2	1	·	·	·	·	·
Cc1ccnc(SCc2cn3c(C)cccc3n2)n1	0	1.1*	i	2	1	6	100	0	96	0
CCOc1ccc(NC(=O)c2cn(-c3ccc(OCC)cc3)c(=O)c3cc(OC)c(OC)cc23)cc1	1	1	i	29	19	24	·	·	·	·
